# For part of these data: Measured potencies and affinities stand elsewhere. The source made the active and inactive calls.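 How the source made its calls, unless noted: active means calcium signal ratio cut to more than 3 SD under the fully stimulated control mean yet still positive, in both repeats and the primary screen; inactive means the rest.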
# What was measured:
# [1] = test system: TRPC4 beta (transient receptor potential cation channel C4), mouse; assay: TRPC4 cation channel opening, retest – cell-based, Fluo4 calcium, HEK293 TRPC4beta/mu-opioid, duplicates, 10 µM, confirmation (AID 2426;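 active means fluorescence ratio normalized to control raised more than 50% in primary screen plus both repeat runs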); conditions: Fluo4 calcium fluorescence, at 10 µM; stronger effect = higher value
# [2] = test system: transient receptor potential cation channel C4 beta (TRPC4), mouse; assay: TRPC4 cation channel opening, second retest – cell-based, second round, Fluo4, HEK293 TRPC4beta/mu-opioid, 1 µM, confirmation (AID 2461;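 active means primary screen active and over 50% activation in each of two duplicate runs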); conditions: Fluo4 calcium fluorescence, at 1 µM; stronger effect = higher value
# [3] = test system: TRPC4 (transient receptor potential cation channel C4 beta), mouse; assay: potentiation of DAMGO EC20 TRPC4 response – cell-based, second round, Fluo-4, HEK293 TRPC4beta/mu-opioid, 1 µM, confirmation (AID 2554;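 active means primary screen hit whose fluorescence ratio, in both repeats, exceeds the weak agonist control mean by 3 SD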); conditions: DAMGO EC20, Fluo-4 calcium flux, at 1 µM; stronger effect = higher value
# [4] = test system: TRPC4 beta (transient receptor potential cation channel C4), mouse; assay: potentiation of DAMGO EC20 TRPC4 response – cell-based, Fluo-4, HEK293 TRPC4beta/mu-opioid, confirmation (AID 2555;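 active means primary screen hit whose calcium fluorescence ratio, in both repeats, exceeds the weak agonist control mean by 3 SD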); conditions: DAMGO EC20, Fluo-4 calcium flux, at 10 µM; stronger effect = higher value
# [5] = target: Short transient receptor potential channel 4 (Mus musculus) (UniProt Q9QUQ5); assay: blockers of DAMGO-evoked TRPC4 calcium flux – cell-based, Fluo4, HEK293 TRPC4beta/mu-opioid, confirmation (AID 2636;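 active means calcium signal cut by more than 3 SD below the full-agonist control yet still positive, in both repeats and the earlier primary screen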); conditions: at 10 µM; stronger effect = higher value
# Short transient receptor potential channel 4 (Mus musculus), sequence (Q9QUQ5 whole entry, looked up): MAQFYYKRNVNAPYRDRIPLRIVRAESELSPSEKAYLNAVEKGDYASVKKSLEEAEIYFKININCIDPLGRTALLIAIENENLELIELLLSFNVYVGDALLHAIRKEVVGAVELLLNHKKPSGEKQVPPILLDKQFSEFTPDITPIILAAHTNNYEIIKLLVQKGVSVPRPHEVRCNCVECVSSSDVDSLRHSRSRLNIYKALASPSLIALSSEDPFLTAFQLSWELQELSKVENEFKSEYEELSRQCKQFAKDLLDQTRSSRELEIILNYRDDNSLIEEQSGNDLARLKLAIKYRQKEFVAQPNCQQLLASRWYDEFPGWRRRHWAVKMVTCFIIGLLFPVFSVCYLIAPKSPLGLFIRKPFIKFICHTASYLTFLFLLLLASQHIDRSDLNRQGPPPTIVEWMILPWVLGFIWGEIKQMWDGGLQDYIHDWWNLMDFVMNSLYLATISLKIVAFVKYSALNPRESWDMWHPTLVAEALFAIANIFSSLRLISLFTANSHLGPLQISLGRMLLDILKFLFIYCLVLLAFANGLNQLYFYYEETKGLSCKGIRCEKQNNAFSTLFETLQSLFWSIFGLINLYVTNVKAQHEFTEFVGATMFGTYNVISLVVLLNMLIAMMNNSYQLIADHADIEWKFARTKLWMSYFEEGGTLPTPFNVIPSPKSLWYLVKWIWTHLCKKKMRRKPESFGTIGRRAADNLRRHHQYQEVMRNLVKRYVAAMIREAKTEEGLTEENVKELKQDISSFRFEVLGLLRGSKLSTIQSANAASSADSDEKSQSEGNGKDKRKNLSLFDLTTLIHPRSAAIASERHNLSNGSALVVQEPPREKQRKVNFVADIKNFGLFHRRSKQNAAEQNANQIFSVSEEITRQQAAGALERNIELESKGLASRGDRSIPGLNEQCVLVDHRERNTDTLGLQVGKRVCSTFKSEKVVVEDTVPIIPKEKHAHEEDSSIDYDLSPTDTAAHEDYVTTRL
# [6] = target: Short transient receptor potential channel 4 (Mus musculus) (UniProt Q9QUQ5); assay: blockers of DAMGO-evoked TRPC4 calcium flux – cell-based, second round, Fluo4, HEK293 TRPC4beta/mu-opioid, 1 µM, confirmation (AID 2637); conditions: at 1 µM; stronger effect = higher value;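 on inhibition: percent of integrated ratio relative to wells lacking test compound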
# [7] = target: Short transient receptor potential channel 4 (Mus musculus) (UniProt Q9QUQ5); assay: calcium entry via TRPC4 opening agents – cell-based, HEK293 TRPC4/mu-opioid, Fluo-4 calcium, dose response (AID 434937;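 active means primary screen activator hit with a dose response curve and TRPC4 channel activation at any tested dose; inactive means no activation, no dose response, or not a primary hit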); conditions: HEK293 TRPC4 cells, Fluo-4 calcium fluorescence ratio; series mostly up to 20 µM
# [8] = target: Short transient receptor potential channel 4 (Mus musculus) (UniProt Q9QUQ5); assay: potentiation of DAMGO-evoked TRPC4 calcium signal – cell-based, HEK293 TRPC4/mu-opioid, Fluo-4 calcium, EC20 DAMGO, dose response (AID 434941;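 active means earlier screen potentiator hit that boosts the TRPC4 ion channel at some dose, with a dose response; inactive means no potentiation, no dose response, or not a prior hit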;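 further: calcium entry triggered by an EC20 dose of DAMGO at the co-expressed mu-opioid receptor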); conditions: HEK293 TRPC4/mu-opioid cells, Fluo-4 calcium fluorescence; series mostly up to 20 µM
# [9] = target: Short transient receptor potential channel 6 (Mus musculus) (UniProt Q61143); assay: TRPC6 blockade by TRPC4 inhibitor hits – cell-based, HEK293, membrane potential dye, duplicate, selectivity assay for TRPC4 inhibitor project, confirmation (AID 434948;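 active means active in primary screen and both duplicates, each dropping signal beyond three positive-control SD with fluorescence still positive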); conditions: HEK293 TRPC6, membrane potential dye fluorescence, at 10 µM, stimulated with maximal-effect acetylcholine; stronger effect = higher value
# Short transient receptor potential channel 6 (Mus musculus), sequence (Q61143 whole entry, looked up): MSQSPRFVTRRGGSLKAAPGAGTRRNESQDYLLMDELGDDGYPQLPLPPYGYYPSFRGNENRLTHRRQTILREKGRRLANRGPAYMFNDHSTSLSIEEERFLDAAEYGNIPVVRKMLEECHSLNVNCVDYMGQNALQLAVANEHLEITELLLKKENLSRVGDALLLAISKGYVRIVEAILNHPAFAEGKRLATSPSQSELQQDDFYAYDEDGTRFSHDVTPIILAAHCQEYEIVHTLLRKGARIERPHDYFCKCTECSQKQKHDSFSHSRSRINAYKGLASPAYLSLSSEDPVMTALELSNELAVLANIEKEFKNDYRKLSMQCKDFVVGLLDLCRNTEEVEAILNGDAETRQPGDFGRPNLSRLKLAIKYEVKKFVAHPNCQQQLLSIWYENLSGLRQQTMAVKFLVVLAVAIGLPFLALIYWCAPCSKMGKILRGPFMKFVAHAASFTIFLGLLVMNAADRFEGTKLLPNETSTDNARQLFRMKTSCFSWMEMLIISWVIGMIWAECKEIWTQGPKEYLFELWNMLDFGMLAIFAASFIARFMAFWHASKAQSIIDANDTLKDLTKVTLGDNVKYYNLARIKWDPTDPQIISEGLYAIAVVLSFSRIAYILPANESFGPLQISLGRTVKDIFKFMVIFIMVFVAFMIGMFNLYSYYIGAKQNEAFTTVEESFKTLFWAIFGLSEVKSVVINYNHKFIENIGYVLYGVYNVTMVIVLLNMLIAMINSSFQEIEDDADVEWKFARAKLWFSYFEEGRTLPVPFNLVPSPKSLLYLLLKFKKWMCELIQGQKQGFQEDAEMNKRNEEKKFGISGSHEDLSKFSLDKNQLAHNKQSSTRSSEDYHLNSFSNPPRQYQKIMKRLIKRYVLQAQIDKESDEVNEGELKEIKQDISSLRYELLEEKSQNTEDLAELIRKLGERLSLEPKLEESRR
# [10] = target: Short transient receptor potential channel 6 (Mus musculus) (UniProt Q61143); assay: TRPC6 opening by TRPC4 activator hits – cell-based, HEK293, membrane potential dye, duplicate, selectivity assay for TRPC4 activator project, confirmation (AID 434950;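 active means membrane potential signal rise above negative control mean plus 3 SD in both duplicates, also active in the earlier TRPC4 screen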); conditions: HEK293 TRPC6, membrane potential fluorescence, at 10 µM; activation: stronger effect = higher value; outcome: activation
# [11] = target: Short transient receptor potential channel 6 (Mus musculus) (UniProt Q61143); assay: positive modulators of mouse TRPC6 channel – HEK293 cells, membrane potential dye, duplicate, selectivity assay for TRPC4 potentiator project, confirmation (AID 434952;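 active means compound raising the membrane signal above positive-control mean plus 3 SD in both repeats, and a primary screen hit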); conditions: HEK293 TRPC6, membrane potential dye fluorescence, at 10 µM, maximal acetylcholine added after compound; stronger effect = higher value
# [12] = target: Short transient receptor potential channel 4 (Mus musculus) (UniProt Q9QUQ5); assay: calcium flux activators in TRPC4/5HT1a cells, counter-screen for TRPC4 activator project, cell-based, second counter screen, HEK293 TRPC4/5HT1a, Fluo-4 (AID 434977;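 active means calcium signal rise above buffer-control mean plus 5 SD in both duplicates, and also a hit in the primary screen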); conditions: Fluo-4 calcium flux, at 10 µM; stronger effect = higher value
# [13] = serotonin-gated TRPC4 signal block – cell-based, second counter screen, HEK293 TRPC4/5HT1a, Fluo-4, counter-screen for TRPC4 inhibitor project, confirmation (AID 434978;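 active means primary screen active whose calcium signal fell more than 3 SD beyond the full-serotonin control mean in both duplicate plates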;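 on outcome: serotonin given first at submaximal then at maximal dose after compound preincubation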); conditions: Fluo-4 calcium flux, at 10 µM, serotonin added to trigger calcium flux; stronger effect = higher value
# [14] = test system: TRPC4 (mouse), co-expressed with 5HT1a in HEK293; assay: enhancement of serotonin-evoked TRPC4 response – cell-based, second counter screen, HEK293 TRPC4/5HT1a, Fluo-4, counter-screen for TRPC4 potentiator project, confirmation (AID 434979;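 active means signal rise over 3 SD above mean of control wells given weak agonist, in both repeats and first screen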); conditions: Fluo-4 calcium flux, at 10 µM, serotonin added at its EC20 dose; stronger effect = higher value
# [15] = nonspecific calcium rise without TRPC4 – cell-based, HEK293 mu-opioid receptor line, counter-screen for TRPC4 activator project, confirmation (AID 449723;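 active means hit in primary screen, with calcium signal over 5 SD above buffer well mean in both duplicates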;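 further: counter screen cells carry the mu-opioid receptor alone and lack TRPC4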); conditions: HEK293 mu-opioid cells, Fluo-4 calcium fluorescence, at 10 µM; stronger effect = higher value
# [16] = nonspecific potentiation of DAMGO calcium response – cell-based, HEK293 mu-opioid receptor line, counter-screen for TRPC4 allosteric potentiator project, confirmation (AID 449724;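 active means calcium signal rise more than 3 SD above the low-dose agonist control mean, in both duplicate plates and the primary screen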); conditions: HEK293 mu-opioid receptor cells, Fluo-4 calcium flux, at 10 µM, compound added before EC20 DAMGO stimulus; stronger effect = higher value
SMILES,outcome [1],outcome [2],outcome [3],outcome [4],inhibition [5],outcome [6],outcome [7],outcome [8],outcome [9],outcome [10],outcome [11],outcome [12],outcome [13],outcome [14],outcome [15],outcome [16],inhibition [13],inhibition [6],inhibition [9],outcome [5]
O=C(COc1ccc(Cl)cc1)Nc1ccc(C(=O)O)cc1NC(=O)COc1ccc(Cl)cc1,inactive,inactive,inactive,inactive,68% (active),inactive,inactive,inactive,inactive,inactive,inactive,inactive,inactive,inactive,inactive,inactive,–,–,–,–
NC(=O)c1nsc(C(=O)N(Cc2ccco2)C(C(=O)NCC2CCCO2)c2ccc(F)cc2)c1N (stereo not given),inactive,inactive,inactive,inactive,76% (active),inactive,inactive,inactive,inactive,inactive,inactive,inactive,inactive,inactive,inactive,inactive,–,–,–,–
C=CCn1cnc2scc(-c3ccc(CC)cc3)c2c1=O,inactive,inactive,inactive,inactive,57% (active),inactive,inactive,inactive,inactive,inactive,inactive,inactive,inactive,inactive,inactive,inactive,–,–,–,–
Cc1cc(OCc2cc(C(=O)NCCN3CCCCC3CO)no2)cc(C)c1Cl (stereo not given),inactive,inactive,inactive,inactive,93% (active),inactive,inactive,inactive,inactive,inactive,inactive,inactive,–,inactive,inactive,inactive,21.5% (active),–,–,–
COc1cc2c(cc1OC)C(C)N(CCc1ccc(Cl)cc1)CC2 (stereo not given),inactive,inactive,inactive,inactive,75% (active),inactive,inactive,inactive,inactive,inactive,inactive,inactive,inactive,inactive,inactive,inactive,–,–,–,–
NC(=O)c1nsc(C(=O)N(Cc2ccccc2F)C(C(=O)NCC2CCCO2)c2ccc(F)cc2)c1N (stereo not given),inactive,inactive,inactive,inactive,93% (active),–,inactive,inactive,inactive,inactive,inactive,inactive,–,inactive,inactive,inactive,26.4% (active),50% (active),–,–
Cc1cc(Nc2ccc(C)c(C)c2)c2ccccc2n1,inactive,inactive,inactive,inactive,99% (active),–,inactive,inactive,–,inactive,inactive,inactive,–,inactive,inactive,inactive,30.8% (active),42% (active),35.5% (active),–
CC1CCc2c(sc3ncnc(SCC(=O)Nc4ccc(C(=O)O)cc4)c23)C1 (stereo not given),inactive,inactive,inactive,inactive,88% (active),–,inactive,inactive,inactive,inactive,inactive,inactive,inactive,inactive,inactive,inactive,–,45% (active),–,–
CCOC(=O)c1oc2ccccc2c1CN1CCCCC1,inactive,inactive,inactive,inactive,91% (active),inactive,inactive,inactive,inactive,inactive,inactive,inactive,–,inactive,inactive,inactive,34.9% (active),–,–,–
Cc1cc(N/N=C/c2ccccc2F)c2ccccc2n1,inactive,inactive,inactive,inactive,97% (active),–,inactive,inactive,inactive,inactive,inactive,inactive,–,inactive,inactive,inactive,13.1% (active),67% (active),–,–
CN1CCN(c2nc(-c3cccnc3)nc3scc(-c4ccccc4)c23)CC1,inactive,inactive,inactive,inactive,–,inactive,inactive,inactive,inactive,inactive,inactive,inactive,inactive,inactive,inactive,inactive,–,–,–,inactive
Cc1ccccc1N(C(=O)c1snc(C(N)=O)c1N)C(C(=O)NC1CCCC1)c1ccco1 (stereo not given),inactive,inactive,inactive,inactive,78% (active),inactive,inactive,inactive,inactive,inactive,inactive,inactive,–,inactive,inactive,inactive,37% (active),–,–,–
Cc1cccc(-n2ccnc2CN2CCC(CO)(Cc3ccccc3)CC2)c1,inactive,inactive,inactive,inactive,70% (active),inactive,inactive,inactive,inactive,inactive,inactive,inactive,inactive,inactive,inactive,inactive,–,–,–,–
CCCn1c(=O)c2ccccc2n2c(SCCOc3ccccc3)nnc12,inactive,inactive,inactive,inactive,67% (active),inactive,inactive,inactive,inactive,inactive,inactive,inactive,–,inactive,inactive,inactive,37.4% (active),–,–,–
CCOC(=O)C1=C(C)NC(=O)CC1c1cc2c(cc1[N+](=O)[O-])OCO2 (stereo not given),inactive,inactive,inactive,inactive,71% (active),–,inactive,inactive,inactive,inactive,inactive,inactive,–,inactive,inactive,inactive,20.2% (active),40% (active),–,–

# From PubChem BioAssay
